Calls of active or inactive are those of the source. The calls were made as follows: active = hit-call score of the fitted dose curve at least 0.9, where 1 is the maximum; inactive = score below 0.9.
Experiment: ATG_BRE_CIS: Attagene CIS-FACTORIAL HepG2 Assay for human Bone Morphogenetic Protein (BMP) Response Element (BRE) (AID 2282933)
Conditions: HepG2 BMP response element reporter, Attagene transcription factor profiling; actives raise or lower the signal
Experimental: ATG_CIS is a cell-based, multiplexed-readout assay that uses HepG2, a human liver cell line, with measurements taken at 24 hours after chemical dosing in a 24-well plate.ATG_BRE_CIS is one of 52 assay component(s) measured or calculated from the ATG_CIS assay. It is designed to make measurements of mRNA induction, a form of inducible reporter, as detected with fluorescence intensity signals by Reverse transcription polymerase chain reaction (RT-PCR) and Capillary electrophoresis technology.Data from the assay component ATG_BRE_CIS was analyzed into 1 assay endpoint. This assay endpoint, ATG_BRE_CIS, was analyzed with bidirectional fitting relative to DMSO as the negative control and baseline of activity. Using a type of inducible reporter, measures of mRNA for gain or loss-of-signal activity can be used to understand the reporter gene at the transcription factor-level as they relate to the gene SMAD1. Furthermore, this assay endpoint can be referred to as a primary readout, because this assay has produced multiple assay endpoints where this one serves a reporter gene function. To generalize the intended target to other relatable targets, this assay endpoint is annotated to the dna binding intended target family, where the subfamily is Smad protein.
Human liver HepG2 cells are transiently transfected with multiple reporter transcription units (MRTUs) in 6-well plates using FuGene 6 reagent (Roche; 3 ml FuGene/1 mg DNA). The MRTU constructs are regulated by a cis-regulating element (promoter). […] A major difference between the CIS and TRANS system is that in CIS activities of endogenous TFs are measured, whereas the TRANS assay evaluates changes in activities of exogenous, chimeric NR-Gal4 proteins. […] At the end of 24 hour incubation, total RNA was isolated using TriZol reagent (Invitrogen). The isolated RNA is then reverse-transcribed using oligo(dT) primer and Mo-MLV reverse transcriptase (Invitrogen) with DNAse I (Ambion) treatment for 30 min. The one-tenth of the produced cDNA was amplified by PCR using Taq DNA polymerase (Invitrogen) and two reporter sequence-specific primers. The PCR products were fluorescently labeled by primer extension with 6-arboxyfluorescein (6-FAM) 5'-labeled reporter sequence-specific primer (2 min at 95 C, 20 s at 68 C and 10 min at 72 C) and these products were digested with 5U of HpaI (New England Biolabs) for 2h at 37 C. The fragments were purified using Qiaquick PCR columns (Qiagen), analyzed on an ABI 3130xL genetic analyzer (Applied Biosystems) with peak positions identified by using a set of X-rhodamine (ROX)-labeled MapMarker1000 molecular weight standards (BioVentures). The raw capillary electrophoresis data was processed using Attagraph software (Attagene).

| Compound | outcome | AC50 |
| --- | --- | --- |
| CCCCCCCCCCC1CO1 (stereo not given) | inactive |  |
| C=C(C)C(=O)OCCCCCC | inactive |  |
| CCO[Si](CCCN)(OCC)OCC | inactive |  |
| CC(=O)OC(C)(C)Cc1ccccc1 | inactive |  |
| CC1=C(CC=O)C(C)(C)CCC1 | inactive |  |
| Cc1ccccc1S(=O)(=O)O | inactive |  |
| CCCCCC1CCCC(=O)O1 (stereo not given) | inactive |  |
| C[Si](C)(C)O[Si](C)(C)O[Si](C)(C)C | inactive |  |
| C[C@H]1C[C@H]2[C@@H]3CCC4=CC(=O)C=C[C@]4(C)[C@@]3(F)[C@@H](O)C[C@]2(C)[C@@]1(O)C(=O)CO |  | 73.3 µM (active) |
| COC(=O)CCSCCC(=O)OC | inactive |  |
| C=C1CC[C@H]2C[C@@H]1C2(C)C |  | 26.1 µM (active) |
| COC(=O)/C=C\C(=O)OC | inactive |  |
| CC(C)=CCOC(=O)c1ccccc1 | inactive |  |
| Cc1cc(C)c(S(=O)(=O)O)cc1N=Nc1cc(S(=O)(=O)O)c2ccccc2c1O | inactive |  |
| O=[N+]([O-])c1ccccc1C(F)(F)F | inactive |  |
| CCC(C)NC(N)=O (stereo not given) | inactive |  |
| CCCCCCC1CCCC(=O)O1 (stereo not given) | inactive |  |
| OCCN(CCO)c1cccc(Cl)c1 | inactive |  |
| NC(=O)c1ccc(N)cc1 | inactive |  |
| CC(C)(Oc1ccc(Cl)cc1)C(=O)O | inactive |  |

| Compound | outcome | AC50 |
| --- | --- | --- |
| C=CCOCC(CC)(CO)COCC=C | inactive |  |
| CCCC(=O)OC/C=C(\C)CCC=C(C)C | inactive |  |
| CN(C)CCC(c1ccc(Cl)cc1)c1ccccn1 (stereo not given) | inactive |  |
| O=C(C(=O)c1ccccc1)c1ccccc1 | inactive |  |
| C1=CCC=C1 | inactive |  |
| Cc1ccnc(N)c1 | inactive |  |
| O=C(OCc1ccccc1)c1ccccc1 | inactive |  |
| CN(C)Cc1cc(C(C)(C)C)c(O)c(C(C)(C)C)c1 | inactive |  |
| CCCCNC(N)=O | inactive |  |
| CCCCCCCCCC/C=C/C1CC(=O)OC1=O (stereo not given) | inactive |  |
| CCCCCC[C@@H](O)C/C=C\CCCCCCCC(=O)O |  | 139 µM (active) |
| CC/C=C\CC/C=C/C(OCC)OCC | inactive |  |
| CC/C=C/CCO | inactive |  |
| CCCCCCC(O)CCCCCCCCCCC(=O)OC (stereo not given) | inactive |  |
| COC(=O)c1ccccc1 | inactive |  |
| O=C(O)c1ccccc1C(=O)O | inactive |  |
| CO[Si](CCCNCCN)(OC)OC | inactive |  |
| O=C(Oc1ccccc1)c1ccccc1 | inactive |  |
| CCCCCCCCCCCCCCCCCC[N+](C)(C)C | inactive |  |
| CCC(C)=NO | inactive |  |

From PubChem BioAssay (EPA / NIEHS)
